Source: PubChem BioAssay (NCI)
The panel holds about 79,000 compounds, 15% with a hit somewhere; the sample as a whole holds those more often. Active and inactive are the calls of the source. Rule as the data show it: active = growth inhibition above about 70%; inactive = the rest.

Legend:
[1] = NCI Yeast Anticancer Drug Screen. Data for the rad52 strain (AID 147);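 also: 0% = growth of vehicle-treated control cultures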; conditions: S. cerevisiae rad52 mutant growth inhibition, hits give high values
How it was run: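 The repair-mutant yeast strain was incubated with compounds, then growth was read and inhibition derived relative to vehicle.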

[2] = NCI Yeast Anticancer Drug Screen. Data for the wt1 strain (AID 149);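 also: 0% = growth of vehicle-treated wt1 cultures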; conditions: S. cerevisiae wt1 strain (SPY 50644) growth inhibition, hits give high values
How it was run: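 Using yeast strain wt1, compound-induced growth inhibition was determined against vehicle-treated cultures.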

[3] = NCI Yeast Anticancer Drug Screen. Data for the rad50EPP+ strain (AID 151);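 also: 0% = growth of vehicle-treated control cultures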; conditions: S. cerevisiae rad50 mutant strain, hits give high values
How it was run: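 Vehicle-normalised growth inhibition; rad50EPP+ yeast strain, altered in DNA damage repair, compound-treated.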

[4] = NCI Yeast Anticancer Drug Screen. Data for the mgt1 strain (AID 153); conditions: S. cerevisiae mgt1 mutant growth inhibition, hits give high values
How it was run: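 Vehicle-normalized growth inhibition is determined in mgt1 yeast, a strain selected for a defined alteration in DNA repair or cell cycle control.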

[5] = NCI Yeast Anticancer Drug Screen. Data for the rad50 strain (AID 155);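 also: 0% = growth of vehicle-only cultures of the same strain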; conditions: S. cerevisiae rad50 strain growth inhibition, hits give high values
How it was run: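 Relative growth inhibition (compound vs vehicle) was measured in yeast with a defined repair-gene alteration.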

[6] = NCI Yeast Anticancer Drug Screen. Data for the mec2-1 strain (AID 157); conditions: S. cerevisiae mec2-1 strain, hits give high values
How it was run: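 Mutant yeast (mec2-1) grown with compound; growth inhibition relative to vehicle control reported.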

[7] = NCI Yeast Anticancer Drug Screen. Data for the rad14 strain (AID 159);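 also: 0% = growth of vehicle-treated control cultures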; conditions: S. cerevisiae rad14 strain growth inhibition, hits give high values
How it was run: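 Screen for anticancer potential: a yeast strain altered in DNA damage repair is grown with compound, and reduced growth is quantified against vehicle controls.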

[8] = NCI Yeast Anticancer Drug Screen. Data for the sgs1 mgt1 strain (AID 161);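 also: 0% = growth of cultures given vehicle only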; conditions: S. cerevisiae sgs1 mgt1 strain, hits give high values
How it was run: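 Yeast cells carrying a defined DNA-repair defect were exposed to test compounds. Growth inhibition was measured relative to vehicle-treated controls.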

[9] = NCI Yeast Anticancer Drug Screen. Data for the CLN2oe strain (AID 163);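 also: 0% = growth of vehicle-only control cultures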; conditions: S. cerevisiae CLN2oe strain, hits give high values
How it was run: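 Compounds are applied to yeast harbouring a defined cell-cycle control change; reduced growth compared with vehicle-treated controls gives the value.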

[10] = NCI Yeast Anticancer Drug Screen. Data for the cln2 rad14 strain (AID 165);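 also: 0% = growth equal to vehicle treated cultures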; conditions: S. cerevisiae cln2 rad14 strain, hits give high values
How it was run: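 Readout is yeast growth inhibition versus vehicle-treated controls, using a strain with cln2 and rad14 alterations exposed to compound.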

[11] = NCI Yeast Anticancer Drug Screen. Data for the bub3 strain (AID 167); conditions: S. cerevisiae bub3 mutant strain, hits give high values
How it was run: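 Screening used yeast with an engineered genetic alteration affecting cell cycle control. Compound-exposed cultures were compared with vehicle cultures, and reduced growth was taken as inhibition.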

[12] = NCI Yeast Anticancer Drug Screen. Data for the wt2 strain (AID 169);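 also: 0% = growth of vehicle-treated yeast cultures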; conditions: S. cerevisiae wt2 strain growth inhibition, hits give high values
How it was run: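 Against vehicle-treated controls, the growth of yeast exposed to each compound was compared, and the inhibition was recorded.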

[13] = NCI Yeast Anticancer Drug Screen. Data for the mlh1 strain (AID 171);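 also: 0% = growth of vehicle-treated control cultures of the same strain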; conditions: S. cerevisiae mlh1 strain growth inhibition, hits give high values
How it was run: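 Measured: yeast growth. Reference: vehicle-treated controls. Organism: strain with a defined alteration affecting DNA damage repair or cell cycle control, treated with compound.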

[14] = NCI Yeast Anticancer Drug Screen. Data for the sgs1 strain (AID 173);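 also: 0% = growth of vehicle-only control cultures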; conditions: S. cerevisiae sgs1 mutant, hits give high values
How it was run: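 Each compound was added to cultures of the altered yeast strain. Growth was recorded, and inhibition was derived by comparison with vehicle controls.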

[15] = NCI Yeast Anticancer Drug Screen. Data for the mlh1 rad18 strain (AID 175); conditions: S. cerevisiae mlh1 rad18 strain growth inhibition, hits give high values
How it was run: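 Genetically defined yeast (DNA repair-deficient) exposed to compounds; growth inhibition determined relative to vehicle.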

[16] = NCI Yeast Anticancer Drug Screen. Data for the rad18 strain (AID 177); conditions: S. cerevisiae rad18 mutant growth inhibition, hits give high values
How it was run: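 Vehicle-treated cultures served as the baseline for scoring compound-induced growth inhibition in DNA-repair-mutant yeast.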

[17] = at 5.0 µM (retest, dose inferred, filed as 0.5)
[18] = at 50.0 µM (retest, dose inferred, filed as 5.0)

Measured: growth inhibition

NCc1c(O)ccc2ccccc12
inactive: [1]; at 1.2 µM -17% | [1]; at 3.7 µM -11% | [1]; at 11.0 µM -1% | [1]; at 33.0 µM 64% | [2]; at 1.2 µM 8% | [2]; at 3.7 µM 11% | [2]; at 11.0 µM 27% | [3]; at 1.2 µM -5% | [3]; at 3.7 µM -18% | [3]; at 11.0 µM 10% | [3]; at 33.0 µM 52% | [4]; at 1.2 µM -2% | [4]; at 3.7 µM -7% | [4]; at 11.0 µM 3% | [5]; at 1.2 µM -11% | [5]; at 3.7 µM -10% | [5]; [17] -150% | [5]; at 11.0 µM 2% | [6]; at 1.2 µM -3% | [6]; at 3.7 µM -1% | [6]; [17] -46% | [6]; at 11.0 µM 4% | [6]; at 33.0 µM 25% | [6]; [18] -15% | [6]; at 50.0 µM 47.5% | [7]; at 1.2 µM -3% | [7]; at 3.7 µM 5% | [7]; at 11.0 µM 49% | [8]; [17] -60% | [9]; at 1.2 µM -6% | [9]; at 3.7 µM -4% | [9]; at 11.0 µM -1% | [9]; at 33.0 µM 18% | [10]; [17] -53% | [10]; [18] -25% | [10]; at 50.0 µM 17.2% | [11]; at 1.2 µM -7% | [11]; at 3.7 µM -4% | [11]; [17] -71% | [11]; at 11.0 µM 0% | [11]; [18] 60% | [12]; at 1.2 µM 6% | [12]; at 3.7 µM 9% | [13]; at 1.2 µM -10% | [13]; at 3.7 µM -4% | [13]; at 11.0 µM 4% | [14]; at 1.2 µM -10% | [14]; at 3.7 µM -5% | [14]; at 11.0 µM 37% | [15]; [17] -138% | [16]; at 1.2 µM -6% | [16]; at 3.7 µM -6% | [16]; at 11.0 µM 7%
active: [1]; at 100.0 µM 99% | [2]; at 33.0 µM 90% | [2]; at 100.0 µM 99% | [3]; at 100.0 µM 88% | [4]; at 33.0 µM 98% | [4]; at 100.0 µM 99% | [5]; at 33.0 µM 92% | [5]; [18] 83% | [5]; at 50.0 µM 89.2% | [5]; at 100.0 µM 98% | [6]; at 100.0 µM 99% | [7]; at 33.0 µM 99% | [7]; at 100.0 µM 99% | [8]; [18] 74% | [8]; at 50.0 µM 85.9% | [9]; at 100.0 µM 98% | [11]; at 33.0 µM 79% | [11]; at 50.0 µM 93.7% | [11]; at 100.0 µM 98% | [12]; at 11.0 µM 70% | [12]; at 33.0 µM 99% | [12]; at 100.0 µM 99% | [13]; at 33.0 µM 96% | [13]; at 100.0 µM 98% | [14]; at 33.0 µM 99% | [14]; at 100.0 µM 99% | [15]; [18] 83% | [15]; at 50.0 µM 94% | [16]; at 33.0 µM 87% | [16]; at 100.0 µM 99%
